# PubChem BioAssay (EPA / NIEHS)
# Inconclusive results are not listed. The source made the active and inactive calls. Rule for the calls: active = hit-call score of the fitted dose curve at least 0.9, where 1 is the maximum; inconclusive = response in the unintended direction; inactive = score below 0.9.
# Tests used:
# [1] = target: rabbit Imidazoline 2 Central (I2C), CKB (gene 100009085) (UniProt P00567); assay: NVS_ENZ_rabI2C: NovaScreen (NVS) Enzymatic Assay for rabbit Imidazoline 2 Central (I2C) (AID 2283228)
# Method in brief: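 Rabbit brain membranes, cell-free; readout by filter-based scintillation counting 1.5 hours after dosing, loss of signal vs DMSO. Initial duplicate test at 25 uM, then concentration-response with 50 uM top concentration.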
# [2] = target: rat Monoamine Oxidase, MAO-B, Central (MAOBC), Maob (gene 25750) (UniProt P19643); assay: NVS_ENZ_rMAOBC: NovaScreen (NVS) Enzymatic Assay for rat Monoamine Oxidase, MAO-B, Central (MAOBC) (AID 2283238)
# Method in brief: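 MAO-B activity in rat brain tissue preparation, cell-free, measured radiometrically by scintillation counting 1.17 h after dosing. Screened in duplicate at 25 uM; actives then in concentration-response up to 50 uM. Loss of signal versus DMSO scored.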
# [3] = system: rat Monoamine Oxidase, MAO-A, Central (MAOAC), gene 29253; assay: NVS_ENZ_rMAOAC: NovaScreen (NVS) Enzymatic Assay for rat Monoamine Oxidase, MAO-A, Central (MAOAC) (AID 2283243);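 note: potency refers to inhibition seen as signal drop below DMSO baseline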
# Method in brief: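 Steps: rat brain protein extract dosed with test chemical (25 uM, duplicate, primary); incubated 1.5 h; radiolabelled product separated from substrate and counted. Signal loss versus DMSO scored as inhibition.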
# [4] = target: human Vascular Endothelial Growth Factor Receptor 2 (VEGFR2), KDR (gene 3791) (UniProt P35968); assay: NVS_ENZ_hVEGFR2: NovaScreen (NVS) Enzymatic Assay for human Vascular Endothelial Growth Factor Receptor 2 (VEGFR2) (AID 2283230)
# Method in brief: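 Cell-free recombinant VEGFR2 kinase, fluorescent substrate with electrophoretic mobility-shift separation; read 1 h after dosing. Screened at 25 uM in duplicate, hits to concentration-response up to 50 uM; loss-of-signal versus DMSO.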
# [5] = target: rat Acetylcholinesterase (AChE), Ache (gene 83817) (UniProt P37136); assay: NVS_ENZ_rAChE: NovaScreen (NVS) Enzymatic Assay for rat Acetylcholinesterase (AChE) (AID 2283233)
# Method in brief: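 Rat brain membrane acetylcholinesterase activity measured colorimetrically 0.33 h after compound addition, loss of signal relative to DMSO. Primary screen in duplicate at 25 uM; actives re-run as concentration-response with 50 uM top concentration.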
# [6] = target: rat Catechol-O-Methyl Transferase (COMT), Comt (gene 24267) (UniProt P22734); assay: NVS_ENZ_rCOMT: NovaScreen (NVS) Enzymatic Assay for rat Catechol-O-Methyl Transferase (COMT) (AID 2283235)
# Method in brief: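 Cell-free enzyme activity with protein extracted from rat dorsal striatum, measured by HPLC with absorbance detection. Compounds screened at 25 uM in duplicate; actives then run in concentration-response up to 50 uM, loss of signal versus DMSO.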
# [7] = target: human Tyrosine Protein Kinase Receptor Tie-2 (Tie2), TEK (gene 7010) (UniProt Q02763); assay: NVS_ENZ_hTie2: NovaScreen (NVS) Enzymatic Assay for human Tyrosine Protein Kinase Receptor Tie-2 (Tie2) (AID 2283225)
# Method in brief: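 Recombinant human Tie2 kinase activity was read cell-free by fluorescence with electrophoretic mobility shift, 1 hour after dosing. The screen used 25 uM in duplicate, then concentration-response up to 50 uM. Signal loss was scored against DMSO.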
# [8] = target: rat Monoamine Oxidase, MAO-B, Peripheral (MAOBP), Maob (gene 25750) (UniProt P19643); assay: NVS_ENZ_rMAOBP: NovaScreen (NVS) Enzymatic Assay for rat Monoamine Oxidase, MAO-B, Peripheral (MAOBP) (AID 2283242)
# [9] = target: bovine Dopamine Receptor (DR), Non-selective Binding, DRD1 (gene 281125) (UniProt Q95136); assay: NVS_GPCR_bDR_NonSelective: NovaScreen (NVS) G Protein-Coupled Receptor Assay for bovine Dopamine Receptor (DR), Non-selective Binding (AID 2283241)
# Method in brief: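 Bovine striatal membranes; radioligand displacement read by filtration and scintillation counting 1 h after dosing, loss of signal vs DMSO. Screened in duplicate at 25 uM, then concentration-response for hits.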
# [10] = target: rat Constitutive Nitric Oxide Synthase (CNOS), Nos1 (gene 24598) (UniProt P29476); assay: NVS_ENZ_rCNOS: NovaScreen (NVS) Enzymatic Assay for rat Constitutive Nitric Oxide Synthase (CNOS) (AID 2283236)
# Method in brief: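 Enzyme activity in rat brain membrane preparation, read 1 h after dosing by filter-based radiometric scintillation counting. Primary screen in duplicate at 25 uM; actives (e.g., ≥30% inhibition) then run in concentration-response up to 50 uM.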
# [11] = target: rat Adenylate Cyclase, Forskolin Stimulated, Adcy5 (gene 64532) (UniProt Q04400); assay: NVS_ENZ_rACFSKBinding: NovaScreen (NVS) Enzymatic Assay for rat Adenylate Cyclase, Forskolin Stimulated (AID 2283232)
# Method in brief: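 Rat forebrain membrane preparation, cell-free, read 1 h after dosing by filter-based scintillation counting. Primary screen in duplicate at 25 uM; actives (e.g. ≥30% inhibition) rerun in concentration-response up to 50 uM; fit versus DMSO.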
# [12] = target: human Serotonin, 5-Hydroxytryptamine Receptor 2A (5HT2A), HTR2A (gene 3356) (UniProt P28223); assay: NVS_GPCR_h5HT2A: NovaScreen (NVS) G Protein-Coupled Receptor Assay for human Serotonin, 5-Hydroxytryptamine Receptor 2A (5HT2A) (AID 2283249)
# Method in brief: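 Human cortex membranes, cell-free radioligand binding; filter-based scintillation read 1.5 h after dosing. Duplicate screen at 25 uM first; displacement of specific binding (loss of signal) versus DMSO.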
# [13] = system: rat Monoamine Oxidase, MAO-A, Peripheral (MAOAP), gene 29253; assay: NVS_ENZ_rMAOAP: NovaScreen (NVS) Enzymatic Assay for rat Monoamine Oxidase, MAO-A, Peripheral (MAOAP) (AID 2283237)
# Method in brief: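 Rat liver mitochondrial membranes served as the MAO-A source, with enzyme activity measured by radiometric scintillation counting 1.17 hours after dosing. Loss of signal was fitted against DMSO; primary screen used 25 uM in duplicate, follow-up used concentration series.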
# [14] = target: Adenosine receptor A1 (Bos taurus) (UniProt P28190); assay: NVS_GPCR_bAdoR_NonSelective: NovaScreen (NVS) G Protein-Coupled Receptor Assay for bovine Adenosine Receptor (AdoR), Non-selective Binding (AID 2283244)
# Method in brief: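 Bovine striatal membranes, radioligand displacement binding, 1 h after dosing, filter-based scintillation counting. Screened in duplicate at 25 uM, then concentration-response up to 50 uM; loss of specific binding relative to DMSO.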
# [15] = system: bovine Histamine 1 Receptor (H1), gene 281231; assay: NVS_GPCR_bH1: NovaScreen (NVS) G Protein-Coupled Receptor Assay for bovine Histamine 1 Receptor (H1) (AID 2283246)
# Method in brief: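 Radioligand displacement on bovine cerebellar membranes, 1 h after dosing, filter-based scintillation read-out; loss of signal vs DMSO. Duplicate single-concentration screen at 25 uM, then concentration-response up to 50 uM for hits.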
# [16] = target: human Vascular Endothelial Growth Factor Receptor 1 (VEGFR1), FLT1 (gene 2321) (UniProt P17948); assay: NVS_ENZ_hVEGFR1: NovaScreen (NVS) Enzymatic Assay for human Vascular Endothelial Growth Factor Receptor 1 (VEGFR1) (AID 2283226)
# Method in brief: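 Cell-free assay of recombinant human VEGFR1 kinase with substrate, measured 1 h after dosing; fluorescence with electrophoretic mobility-shift separation of substrate and product, referenced to DMSO; primary screen at 25 uM in duplicate, actives then run in concentration series.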
# [17] = system: guinea pig Leukotriene B4 Receptor (LTB4), gene 100379538; assay: NVS_GPCR_gLTB4: NovaScreen (NVS) G Protein-Coupled Receptor Assay for guinea pig Leukotriene B4 Receptor (LTB4) (AID 2283247)
# Method in brief: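 Radioligand displacement on guinea pig spleen membranes, filter-based scintillation counting 2 h after dosing. Primary duplicate single point at 25 uM; hits over threshold (e.g. 30% inhibition) run in concentration-response up to 50 uM, DMSO baseline.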
# [18] = target: human Vascular Endothelial Growth Factor Receptor 3 (VEGFR3), FLT4 (gene 2324) (UniProt P35916); assay: NVS_ENZ_hVEGFR3: NovaScreen (NVS) Enzymatic Assay for human Vascular Endothelial Growth Factor Receptor 3 (VEGFR3) (AID 2283229)
# Method in brief: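 Cell-free recombinant VEGFR3 kinase reaction with fluorescent substrate, read 1 h after dosing by electrophoretic mobility shift separation of substrate and product. Single-concentration duplicate screen at 25 uM, then concentration-response up to 50 uM; loss of activity versus DMSO.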
# Sequence of rabbit Imidazoline 2 Central (I2C), CKB (gene 100009085) (P00567 whole entry, looked up): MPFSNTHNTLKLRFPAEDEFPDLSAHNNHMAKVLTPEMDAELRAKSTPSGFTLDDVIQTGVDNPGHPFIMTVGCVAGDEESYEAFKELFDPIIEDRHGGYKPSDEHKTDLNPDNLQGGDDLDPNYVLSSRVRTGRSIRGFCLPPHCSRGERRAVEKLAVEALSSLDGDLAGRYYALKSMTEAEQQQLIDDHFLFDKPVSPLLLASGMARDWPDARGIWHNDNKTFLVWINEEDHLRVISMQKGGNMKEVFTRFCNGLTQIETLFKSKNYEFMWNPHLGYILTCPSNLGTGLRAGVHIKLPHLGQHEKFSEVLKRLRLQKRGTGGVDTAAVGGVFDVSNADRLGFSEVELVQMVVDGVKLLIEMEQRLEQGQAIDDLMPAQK
# Sequence of human Tyrosine Protein Kinase Receptor Tie-2 (Tie2), TEK (gene 7010) (Q02763 whole entry, looked up): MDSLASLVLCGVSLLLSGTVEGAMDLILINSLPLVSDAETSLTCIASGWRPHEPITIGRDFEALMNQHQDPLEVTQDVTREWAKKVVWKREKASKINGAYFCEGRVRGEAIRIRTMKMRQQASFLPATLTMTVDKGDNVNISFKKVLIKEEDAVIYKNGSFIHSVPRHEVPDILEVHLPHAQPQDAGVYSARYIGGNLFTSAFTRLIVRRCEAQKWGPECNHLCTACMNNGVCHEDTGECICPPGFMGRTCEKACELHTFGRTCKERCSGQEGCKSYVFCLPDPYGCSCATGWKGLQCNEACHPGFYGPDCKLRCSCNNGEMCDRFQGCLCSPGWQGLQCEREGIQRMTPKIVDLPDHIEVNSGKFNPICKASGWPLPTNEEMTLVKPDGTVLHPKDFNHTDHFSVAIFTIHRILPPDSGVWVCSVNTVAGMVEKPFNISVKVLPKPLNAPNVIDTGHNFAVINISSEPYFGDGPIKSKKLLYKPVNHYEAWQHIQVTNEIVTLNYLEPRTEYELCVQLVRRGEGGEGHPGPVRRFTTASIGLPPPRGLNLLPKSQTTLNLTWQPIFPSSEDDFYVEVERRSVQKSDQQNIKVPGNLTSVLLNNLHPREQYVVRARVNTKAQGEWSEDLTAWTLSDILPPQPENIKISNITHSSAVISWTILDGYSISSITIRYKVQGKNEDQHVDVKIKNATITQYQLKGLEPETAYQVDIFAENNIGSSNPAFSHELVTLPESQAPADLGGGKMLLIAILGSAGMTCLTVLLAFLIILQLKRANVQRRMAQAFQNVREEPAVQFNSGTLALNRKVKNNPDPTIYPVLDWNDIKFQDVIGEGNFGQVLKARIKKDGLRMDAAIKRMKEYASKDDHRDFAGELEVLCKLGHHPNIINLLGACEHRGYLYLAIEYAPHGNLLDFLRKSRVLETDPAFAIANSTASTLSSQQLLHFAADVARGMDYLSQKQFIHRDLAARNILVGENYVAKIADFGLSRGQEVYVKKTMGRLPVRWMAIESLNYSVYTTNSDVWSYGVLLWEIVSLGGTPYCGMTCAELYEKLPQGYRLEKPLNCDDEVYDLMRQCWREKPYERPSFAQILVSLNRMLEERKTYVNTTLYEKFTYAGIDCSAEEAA
# Sequence of rat Acetylcholinesterase (AChE), Ache (gene 83817) (P37136 whole entry, looked up): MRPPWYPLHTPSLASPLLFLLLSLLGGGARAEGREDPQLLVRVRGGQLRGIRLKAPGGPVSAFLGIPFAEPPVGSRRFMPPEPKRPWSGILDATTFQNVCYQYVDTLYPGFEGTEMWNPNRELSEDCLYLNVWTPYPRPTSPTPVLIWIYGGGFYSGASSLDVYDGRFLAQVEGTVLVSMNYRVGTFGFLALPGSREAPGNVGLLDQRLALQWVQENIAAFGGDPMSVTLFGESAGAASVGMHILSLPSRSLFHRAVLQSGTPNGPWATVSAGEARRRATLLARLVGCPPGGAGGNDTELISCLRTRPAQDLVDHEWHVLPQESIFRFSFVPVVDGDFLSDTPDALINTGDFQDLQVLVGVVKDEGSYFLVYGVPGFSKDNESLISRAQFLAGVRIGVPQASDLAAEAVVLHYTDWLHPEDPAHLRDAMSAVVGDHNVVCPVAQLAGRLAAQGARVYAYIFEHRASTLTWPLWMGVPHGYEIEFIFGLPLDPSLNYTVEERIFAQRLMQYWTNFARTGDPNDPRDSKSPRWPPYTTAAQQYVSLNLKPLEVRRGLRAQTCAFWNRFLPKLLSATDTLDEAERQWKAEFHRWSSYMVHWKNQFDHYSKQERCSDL
# Sequence of rat Monoamine Oxidase, MAO-B, Peripheral (MAOBP), Maob (gene 25750) (P19643 whole entry, looked up): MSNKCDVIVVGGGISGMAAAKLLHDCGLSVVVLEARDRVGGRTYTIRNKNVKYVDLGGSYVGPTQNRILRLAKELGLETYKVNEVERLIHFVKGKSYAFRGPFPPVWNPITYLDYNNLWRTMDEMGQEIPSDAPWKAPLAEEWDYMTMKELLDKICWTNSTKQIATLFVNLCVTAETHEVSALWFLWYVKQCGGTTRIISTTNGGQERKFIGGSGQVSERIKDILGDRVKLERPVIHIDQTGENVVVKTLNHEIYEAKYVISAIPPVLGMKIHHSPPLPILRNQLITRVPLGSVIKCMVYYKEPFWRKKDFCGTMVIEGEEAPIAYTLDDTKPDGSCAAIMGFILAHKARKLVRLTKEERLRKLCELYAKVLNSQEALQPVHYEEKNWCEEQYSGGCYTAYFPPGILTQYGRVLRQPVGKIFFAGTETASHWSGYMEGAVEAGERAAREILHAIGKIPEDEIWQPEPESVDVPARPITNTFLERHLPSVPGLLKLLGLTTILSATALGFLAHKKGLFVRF
# Sequence of rat Constitutive Nitric Oxide Synthase (CNOS), Nos1 (gene 24598) (P29476 whole entry, looked up): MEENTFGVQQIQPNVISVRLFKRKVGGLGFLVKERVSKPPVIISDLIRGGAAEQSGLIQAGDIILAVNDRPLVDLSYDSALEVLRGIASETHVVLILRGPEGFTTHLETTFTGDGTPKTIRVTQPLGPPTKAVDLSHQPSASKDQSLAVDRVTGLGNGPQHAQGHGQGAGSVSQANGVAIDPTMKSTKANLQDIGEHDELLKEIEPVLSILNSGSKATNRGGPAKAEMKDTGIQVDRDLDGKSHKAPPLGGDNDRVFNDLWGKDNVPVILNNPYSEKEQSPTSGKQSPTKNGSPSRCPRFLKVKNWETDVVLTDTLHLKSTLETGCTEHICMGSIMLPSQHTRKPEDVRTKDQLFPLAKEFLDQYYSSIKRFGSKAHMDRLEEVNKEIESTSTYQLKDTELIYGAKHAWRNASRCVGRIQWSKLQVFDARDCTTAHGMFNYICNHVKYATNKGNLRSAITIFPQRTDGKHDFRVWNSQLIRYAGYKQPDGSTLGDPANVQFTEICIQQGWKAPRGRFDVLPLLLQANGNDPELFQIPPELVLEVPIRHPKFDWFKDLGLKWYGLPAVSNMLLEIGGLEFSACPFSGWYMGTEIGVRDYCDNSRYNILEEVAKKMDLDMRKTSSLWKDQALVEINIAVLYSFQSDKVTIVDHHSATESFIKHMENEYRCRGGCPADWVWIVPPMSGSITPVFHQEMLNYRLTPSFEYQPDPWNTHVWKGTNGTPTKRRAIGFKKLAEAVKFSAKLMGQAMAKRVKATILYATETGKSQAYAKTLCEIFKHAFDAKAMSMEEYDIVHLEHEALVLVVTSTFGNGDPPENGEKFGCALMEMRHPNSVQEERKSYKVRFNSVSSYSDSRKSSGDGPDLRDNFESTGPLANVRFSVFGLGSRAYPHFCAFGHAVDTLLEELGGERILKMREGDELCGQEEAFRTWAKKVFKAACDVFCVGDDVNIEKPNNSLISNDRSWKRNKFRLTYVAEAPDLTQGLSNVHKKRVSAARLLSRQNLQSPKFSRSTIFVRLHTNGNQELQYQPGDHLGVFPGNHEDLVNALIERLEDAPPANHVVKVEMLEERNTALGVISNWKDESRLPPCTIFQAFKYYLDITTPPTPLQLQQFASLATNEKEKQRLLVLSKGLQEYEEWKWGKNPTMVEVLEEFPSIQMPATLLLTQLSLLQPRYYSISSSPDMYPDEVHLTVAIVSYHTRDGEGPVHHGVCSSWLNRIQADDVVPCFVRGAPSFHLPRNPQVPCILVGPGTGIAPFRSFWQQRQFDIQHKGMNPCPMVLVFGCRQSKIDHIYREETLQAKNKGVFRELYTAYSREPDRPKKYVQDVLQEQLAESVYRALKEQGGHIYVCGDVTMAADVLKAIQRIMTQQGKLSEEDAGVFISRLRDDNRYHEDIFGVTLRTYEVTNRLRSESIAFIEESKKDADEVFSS
# Sequence of rat Monoamine Oxidase, MAO-B, Central (MAOBC), Maob (gene 25750) (P19643 whole entry, looked up): as the sequence (P19643 whole entry, looked up) above
# Sequence of rat Catechol-O-Methyl Transferase (COMT), Comt (gene 24267) (P22734 whole entry, looked up): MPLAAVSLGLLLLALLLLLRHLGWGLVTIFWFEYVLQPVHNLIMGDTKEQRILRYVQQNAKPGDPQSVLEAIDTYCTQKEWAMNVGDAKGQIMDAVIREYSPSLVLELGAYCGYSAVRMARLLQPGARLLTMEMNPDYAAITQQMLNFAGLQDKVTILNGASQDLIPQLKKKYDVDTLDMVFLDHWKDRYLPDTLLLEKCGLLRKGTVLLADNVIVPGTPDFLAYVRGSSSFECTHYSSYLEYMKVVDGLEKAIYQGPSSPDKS
# Sequence of Adenosine receptor A1 (Bos taurus) (P28190 whole entry, looked up): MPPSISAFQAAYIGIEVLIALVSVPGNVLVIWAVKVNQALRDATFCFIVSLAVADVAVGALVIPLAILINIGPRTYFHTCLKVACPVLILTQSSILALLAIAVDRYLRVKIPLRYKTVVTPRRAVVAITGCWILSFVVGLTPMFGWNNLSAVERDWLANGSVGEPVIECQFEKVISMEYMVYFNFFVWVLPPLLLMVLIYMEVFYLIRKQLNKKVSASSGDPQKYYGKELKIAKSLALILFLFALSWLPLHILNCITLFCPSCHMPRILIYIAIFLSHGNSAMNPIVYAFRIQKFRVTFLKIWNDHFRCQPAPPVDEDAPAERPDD
structure (smiles),measurement,setting,value
Cc1ccc(N=CN(C)C=Nc2ccc(C)cc2C)c(C)c1,AC50,[1],1.21 µM (active)
same,outcome,[2],inactive
same,AC50,[3],1.66 µM (active)
Clc1nc(Cl)nc(Nc2ccccc2Cl)n1,outcome,[4],inactive
CCOP(=O)(OCC)Oc1nc(Cl)c(Cl)cc1Cl,AC50,[5],0.488 µM (active)
same,outcome,[6],inactive
Nc1cnn(-c2ccccc2)c(=O)c1Cl,outcome,[7],inactive
Cn1c(-c2ccccc2)cc(-c2ccccc2)[n+]1C,AC50,[1],12 µM (active)
CNC(=O)Oc1cccc2ccccc12,AC50,[5],6.15 µM (active)
same,AC50,[2],6.28 µM (active)
same,AC50,[8],25 µM (active)
same,AC50,[3],13.8 µM (active)
CCCN(CC)CC1COC2(CCC(C(C)(C)C)CC2)O1 (stereo not given),AC50,[1],13 µM (active)
same,outcome,[9],inactive
same,outcome,[8],inactive
CCNC(=O)NC(=O)C(C#N)=NOC,outcome,[5],inactive
same,AC50,[10],9.03 µM (active)
OC(c1ccc(Cl)cc1)(c1ccc(Cl)cc1)C(Cl)(Cl)Cl,outcome,[7],inactive
O=C1C2CC=CCC2C(=O)N1SC(Cl)(Cl)Cl (stereo not given),outcome,[11],inactive
same,outcome,[6],inactive
same,outcome,[12],inactive
COP(=S)(OC)SCn1nnc2ccccc2c1=O,outcome,[11],inactive
same,outcome,[5],inactive
same,outcome,[10],inactive
same,outcome,[13],inactive
same,outcome,[8],inactive
same,AC50,[14],8.1 µM (active)
same,AC50,[15],2.4 µM (active)
O=c1n(Cl)c(=O)n(Cl)c(=O)n1Cl,outcome,[5],inactive
N#CN=C1SCCN1Cc1ccc(Cl)nc1,AC50,[5],16.6 µM (active)
C=CCOC(=O)C(C)(C)OC(=O)c1cc(-n2c(=O)cc(C(F)(F)F)n(C)c2=O)ccc1Cl,outcome,[16],inactive
CC(C)C1(C)N=C(c2ncccc2C(=O)O)NC1=O (stereo not given),outcome,[7],inactive
CCN(CC)C(=O)C(C)Oc1cccc2ccccc12 (stereo not given),outcome,[1],inactive
same,outcome,[17],inactive
CS(=O)(=O)c1ccc(C(=O)C2C(=O)CCCC2=O)c([N+](=O)[O-])c1,outcome,[18],inactive
same,outcome,[10],inactive
CC1(C)C(C=C(Cl)Cl)C1C(=O)OC(C#N)c1cccc(Oc2ccccc2)c1 (stereo not given),outcome,[7],inactive
CC(C)N1C(=O)N(c2ccccc2)CSC1=NC(C)(C)C,outcome,[5],inactive
same,outcome,[13],inactive
same,outcome,[8],inactive
